Screens deposited in PubChem by National Center for Advancing Translational Sciences (NCATS).
TDP-43 yeast inh: inhibitors of TDP-43 toxicity in yeast; actives 1.8% (n = 410,000); Potency, µM (titrated, usually from 46.1 µM), for the others: top-dose growth rescue (activation), actives largely listed as activators; TDP-43 expressing yeast growth rescue, BacTiter-Glo, 24 h; AID 652104; also: % of control where 0% means no effect; nearly all actives have a fitted effect of over 50% in size
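Readout is BacTiter-Glo luminescence of cell growth, so inhibitors register as activators. TDP-43-expressing yeast at OD600=0.02 in galactose medium, after raffinose pregrowth to mid-log, were incubated with compound for 24 hr at 30 deg C.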
Mm-Cpn inhibitor: M. maripaludis TRiC chaperonin inhibition. purified Mm-Cpn ATPase, ADP Transcreener TR-FRET. Potency, µM (highest dose often 76.9 µM), for the others: at the top dose activity, negative = inhibition, most hits filed as inhibitors. actives 0.031% (n = 330,000). AID 504842; also: % is scaled to controls: 0 for no effect and ±100 for the full control effect; nearly all actives have a fitted effect of over 80% in size
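Purified archaeal Mm-CPN (25nM final) preincubated 10 min at 37degC with compound, then 10uM ATP for 30 min at 37degC; ADP measured by HTRF Transcreener TR-FRET; buffer 30 mM TRIS pH 7.4, 100mM KCl, 5mM MgCl2, 1mM DTT.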
Abeta rescue: compounds reversing amyloid beta toxicity in yeast; AID 1347071; yeast expressing A-beta42, growth rescue, OD600, 48 h; response scale: 0% DMSO, 100% iron-clioquinol control; actives 0.063% (n = 410,000); Potency, µM (doses to about 46.1 µM), most hits filed as activators; also: nearly all actives have a fitted effect of over 55% in size
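Yeast A-beta toxicity model in growth medium with pinned compounds, 48 h at 30 C; growth read as absorbance at 600 nm. Normalized to FeCl3/clioquinol equimolar mix (positive) and DMSO (negative).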
ClpP mod: qHTS Assay for Activators of ClpP. purified B. subtilis ClpP, FRET peptide cleavage, 20 min. actives 1.9% (n = 340,000). AID 651965, 2013. ATP-dependent Clp protease proteolytic subunit (Bacillus subtilis (strain 168)), P80244. Potency, µM (titrated, usually from 57.5 µM), for inactives: top-dose activity change, negative = active; active = well fitted falling curve with a large enough effect; inconclusive = small, poorly fitted or top-dose-only effect; inactive = no such curve, though single readings can be large or run the other way; also: the source files actives as falling curves though it sought activators and does not explain the sign; nearly all actives have a fitted effect of over 65% in size
Target sequence (P80244 whole entry, looked up): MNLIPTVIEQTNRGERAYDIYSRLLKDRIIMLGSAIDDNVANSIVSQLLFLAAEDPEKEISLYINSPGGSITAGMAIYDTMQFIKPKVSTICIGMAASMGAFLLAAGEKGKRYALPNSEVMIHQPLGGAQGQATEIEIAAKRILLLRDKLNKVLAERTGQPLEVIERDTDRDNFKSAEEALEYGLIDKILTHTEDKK
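Buffer: 100 mM Tris/HCl pH8, 100 mM KCl, 0.05% low protease BSA, 2.5% glycerol, 0.01% Tween-20. ClpP 10 microg/mL final; 20 min RT; delta FRET normalized to ADEP and DMSO controls.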
FUS suppressor: FUS proteinopathy suppression in yeast | AID 1347120 | Potency, µM (top dose mostly 76.6 µM), usual class: activators | actives 0.24% (n = 390,000) | S. cerevisiae FUS-expressing, growth rescue, OD600, 24 h;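 also: plate controls were DMSO vehicle for no effect and reference control for full effect; nearly all actives have a fitted effect of over 55% in size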
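Toxicity suppression screen in FUS-yeast. Cells induced with 2% galactose, starting OD 0.005, treated 24hr at 30C with compounds at multiple final concentrations; growth by OD600.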
aSyn rescue: rescues yeast growth from alpha-synuclein toxicity. AID 652106. Yeast expressing alpha-synuclein, growth rescue, BacTiter-Glo, 24 h. Potency, µM (titrated, usually from 46.1 µM), without a hit: at the highest dose growth rescue (activation), hits mostly activators. actives 0.14% (n = 370,000); also: % of control where 0% means no effect; nearly all actives have a fitted effect of over 65% in size
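Rescue of yeast growth: cells expressing toxic alpha-synuclein, induced in galactose at OD600 0.02, incubated with compound 24 h at 30 C. ATP luminescence quantified growth; inhibitors of toxicity appear as activators.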
* = called active by the depositor; i = inactive; ? = inconclusive; . = no result shown. A selection: hits, their analogues and other compounds. The true share with any hit is near 3.6%. Unless noted, calls follow the shape of the dose curve; as a rule, active = well fitted curve in the direction sought with a large enough effect; inconclusive = small, poorly fitted or top-dose-only effect, or another doubt; inactive = no such curve, though single readings can be large; an effect the other way counts as inactive or inconclusive. Potency is read from the fitted curve at half-maximal effect.

SMILES	TDP-43 yeast inh	Mm-Cpn inhibitor	Abeta rescue	ClpP mod	FUS suppressor	aSyn rescue
C=CCN=c1scc(-c2ccc3c(c2)NC(=O)CO3)n1/N=C(\C)c1ccccn1	13µM*	0%	i	.	i	-26%
O=C(CSc1nnc(-c2ccccn2)n1Cc1ccco1)Nc1ccc(Oc2ccccc2)cc1	.	.	.	.	i	.
COc1cccc2sc(N(Cc3cccnc3)C(=O)C3COc4ccccc4O3)nc12 (stereo not drawn)	-2%	.	i	0%	i	.
Cc1cc(Br)ccc1NC(=O)C(NS(=O)(=O)c1cccs1)c1ccccc1 (stereo not drawn)	-1%	.	i	0%	i	.
COc1ccc(S(=O)(=O)N(C)c2ccc(C(=O)N3CCCCC3)cc2)cc1	-11%	1%	i	-19%	.	6%
CN(C)c1ccc(CNC(=O)c2cnc3sc(N4CCCCCC4)nn3c2=O)cc1	10%	.	i	-18%	i	.
O=C(O)c1cccc(NC(=O)c2cccc(S(=O)(=O)Nc3cccc(F)c3)c2)c1	29%	.	i	-1%	i	.
Cc1ccc(Cc2c(-c3ccc(F)cc3)nc3c(C)cc(Br)cn23)cc1	22µM*	.	i	-2%	i	3%
COc1ccc(-n2nc([N+](=O)[O-])c(=NCCc3ccc(C)cc3)n2O)cc1	?	-2%	i	.	i	0%
O=C(NCc1ccccc1)c1cc(C2CCCCN2C(=O)CCc2ccccc2)on1 (stereo not drawn)	35µM*	.	i	2%	i	8%
CCN1C(=O)[C@H]2[C@@H](c3ccc(C)cc3)N3C(=O)N(c4cccc(Br)c4)C(=O)[C@@]3(Cc3ccccc3)[C@H]2C1=O	-10%	-28%	i	1%	35µM*	-2%
Cn1cccc1-c1nc2ccccc2n1Cc1ccccc1	19%	2%	i	28µM*	i	-1%
COc1ccc(N2CC(NC(=O)c3ccc(S(=O)(=O)N4CCOCC4)cc3)CC2=O)cc1 (stereo not drawn)	11%	.	i	-1%	i	.
COc1ccc(CC(=O)Nc2ccccc2C(C)=O)cc1S(=O)(=O)N1CCOCC1	7%	-17%	i	35µM*	i	-3%
O=C1Nc2ccccc2/C1=C/C(=O)c1cccs1	?	-2%	i	32µM*	i	-62%
CCc1ccc(NC(=O)Cn2cnc3sc(C)c(S(=O)(=O)N4CCN(c5ccccc5OC)CC4)c3c2=O)cc1	5%	.	i	1%	i	.
COc1cc(-c2cc3n(C)c(C)c(CCC(=O)NC4CCCCC4)c(=O)n3n2)cc(OC)c1OC	20%	.	i	-17%	i	.
Cc1nc2c(C(=O)N3CCOCC3)cnn2c(C)c1Cc1ccc(Cl)cc1	1%	-3%	i	28µM*	i	1%
COc1cc2c(cc1NCc1ccc3c(c1)OCO3)oc1ccccc12	0%	-2%	i	25µM*	i	0%
COc1cc(C(=O)Nc2nonc2-c2ccc(C)c(C)c2)cc(OC)c1OC	25%	.	i	1%	i	.
CCN(c1cccc(C)c1)S(=O)(=O)c1nnc(NC(=O)C2CCCCC2)s1	8%	.	i	0%	i	.
CCN(CC)CCCN(Cc1cc2cc3c(cc2[nH]c1=O)OCO3)C(=S)Nc1ccccc1	-1%	-3%	i	.	i	2%
CCCCC(=O)NCCc1cc2ccc(OC)cc2[nH]c1=O	5%	2%	i	25µM*	i	6%
CCOC(=O)[C@]12CCCC=C1N(CCCOC)C(=O)[C@@H]2CC(=O)N1CCN(C(=O)c2ccco2)CC1	.	.	.	.	i	.
CC(C)Cc1nnc(NC(=O)CCC(=O)N2CCN(c3ccccn3)CC2)s1	?	4%	i	25µM*	i	-11%
SMILES	TDP-43 yeast inh	Mm-Cpn inhibitor	Abeta rescue	ClpP mod	FUS suppressor	aSyn rescue
O=S(=O)(c1ccccc1Cl)N1CCN(c2nc(-c3cccs3)nc3ccccc23)CC1	.	.	.	4%	.	-13%
COc1ccc(CNC(=O)c2cnc3ccc(C)cn3c2=O)cc1	13%	.	i	-15%	i	.
CCOc1ccc(CCNC(=O)CCc2c(C)nc3cc(-c4ccccc4OC)nn3c2C)cc1	-31%	.	i	4%	?	.
CCCCn1c(N)c(N(CC(C)C)C(=O)c2ccc(Cl)c(S(=O)(=O)N3CCCC3)c2)c(=O)[nH]c1=O	-9%	1%	i	-10%	32µM*	-16%
Cc1ccc2cc(C3C(C#N)=C(N)Oc4c3ccc3cccnc43)c(=O)[nH]c2c1 (stereo not drawn)	-22%	-9%	i	-8%	28µM*	-2%
Cc1ccc(C)c(NC(=O)CCC(=O)OC(C(=O)c2ccccc2)c2ccccc2)c1 (stereo not drawn)	?	0%	i	-1%	i	10%
CCN(CC)c1ccc(/C=N/NC(=O)Cc2cccs2)cc1	-7%	-3%	i	28µM*	.	-3%
Cc1cc(C)n2nc(NCc3cccc(Br)c3)nc2n1	14µM*	-6%	i	14µM*	i	2%
CC(=O)N(CCc1ccccc1C)Cc1cc2cc3c(cc2[nH]c1=O)OCO3	-9%	-1%	i	28µM*	i	3%
COc1ccc(C(=O)/C=C2/C(=O)Nc3ccccc32)c(OC)c1	11µM*	0%	i	-17%	i	-1%
COC(=O)c1c(NC(=O)C2COc3ccccc3O2)sc2c1CCN(Cc1ccccc1)C2 (stereo not drawn)	-29%	?	i	20µM*	i	-20%
Fc1ccc(-c2csc(=Nc3cccc(C(F)(F)F)c3)n2Cc2ccc3c(c2)OCO3)cc1	-7%	.	i	-1%	i	.
Cc1cccc(C(=O)NC(=S)NNC(=O)COc2ccc(Cl)cc2)c1	?	-10%	i	.	i	?
O=C(Nc1ccc(OC(F)F)cc1)c1nc(S(=O)(=O)Cc2ccccc2F)ncc1Cl	.	.	.	0%	.	-82%
COc1ccc2oc(C(=O)OCC(=O)N3C(C)CCCC3C)c(C)c2c1 (stereo not drawn)	-19%	-1%	i	?	i	-1%
COC1CCN(C(=O)c2cc(COc3cc(C)ccc3C)on2)CC1	0%	.	i	-1%	i	1%
O=C(Oc1ccc(C(=S)N2CCOCC2)cc1)c1ccc([N+](=O)[O-])cc1[N+](=O)[O-]	0%	-2%	i	-1%	i	1%
O=C(Nc1nnc(-c2cccs2)o1)c1cccc(Oc2ccccc2)c1	4µM*	4%	i	-3%	i	?
Cc1oc(-c2ccc(Cl)cc2)nc1CSCC(=O)NCc1ccccc1Cl	2%	.	i	32µM*	i	.
O=C1C=C(c2ccc(OC(F)(F)F)cc2)C[C@@H](c2ccc(F)cc2)C1	14µM*	2%	?	1%	i	-7%
CCCCOC(=O)c1ccc(OC(=O)c2cccnc2)cc1	13µM*	-2%	i	2%	i	4%
CCCOc1ccc(CNC(=O)CCCN2C(=O)CSc3c2c(C)nn3-c2ccccc2)cc1	18µM*	.	i	-1%	?	.
